The list is not random: actives were taken first. Their share in the collection is about 21%.
DRD3 agonist: agonists of human D3 dopamine receptor; P35462; D3R DiscoveRx beta-arrestin cells, luminescence, 90 min; max activation, %; actives 0.58% (n = 410,000); in the data active = max activation above about 30%; also: 0% is about no effect
Target sequence (P35462 whole entry, looked up): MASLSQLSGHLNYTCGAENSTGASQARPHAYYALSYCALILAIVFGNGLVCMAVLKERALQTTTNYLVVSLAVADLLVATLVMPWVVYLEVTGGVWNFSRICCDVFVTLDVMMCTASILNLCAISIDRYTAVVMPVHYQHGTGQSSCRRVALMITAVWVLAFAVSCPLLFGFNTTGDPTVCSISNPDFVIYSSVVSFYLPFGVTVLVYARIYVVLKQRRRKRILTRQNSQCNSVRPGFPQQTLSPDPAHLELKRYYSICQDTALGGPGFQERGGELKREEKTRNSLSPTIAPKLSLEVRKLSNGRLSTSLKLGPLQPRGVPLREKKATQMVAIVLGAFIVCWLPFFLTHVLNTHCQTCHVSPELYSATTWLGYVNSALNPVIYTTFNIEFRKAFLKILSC
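Agonist mode: compounds and dopamine controls were applied to plated cells for 90 min at 37 degrees C after an overnight attachment at 1500 cells/well. Luminescent read-out followed 30 - 60 minutes at room temperature with DiscoveRx detection reagent.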
DT40 TDP1 no CPT: qHTS for Inhibitors of human tyrosyl-DNA phosphodiesterase 1 (TDP1): qHTS in cells in absence of CPT; actives 15% (n = 420,000); AID 686978, 2013; Potency, µM (series often up to 46.2 µM), inactives show top-dose activity change, negative = growth inhibition, actives largely listed as inhibitors; DT40 Tdp1-/- hTDP1 cells, no CPT, ATP luminescence, 48 h; also: potency is read from the fitted curve at half-maximal effect; % is scaled to controls: 0 for no effect and ±100 for the full control effect; nearly all actives have a fitted effect of over 55% in size
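Cells were dispensed at 400 per well, compounds added by pin tool, plates incubated ≥48 hr at 37 °C, then CellTiter-Glo added for 30 min at room temperature before luminescence reading. Line: DT40 Tdp1-/- complemented with hTDP1; camptothecin omitted.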
IL-1B inflam inh: inflammasome signaling inhibition, IL-1 beta readout. activity change, % at 57.5 µM. THP-1 LPS/ATP IL-1B secretion, AlphaLISA, 16 h; active compounds read low. actives 4.7% (n = 360,000). AID 743279; in the data active = activity change below about -50%; inconclusive = mostly about -30% to -49%; also: % is scaled to controls: 0 for no effect and ±100 for the full control effect
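THP-1 cells pretreated 1 hr with compounds (up to 57.5 uM final), then stimulated with LPS (250 ng/mL final) plus ATP (1.25 mM final); secreted IL-1B measured by AlphaLISA after 16 hr, decreased signal indicating inhibition.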
ClpP mod: qHTS Assay for Activators of ClpP | ATP-dependent Clp protease proteolytic subunit (Bacillus subtilis (strain 168)), P80244 | purified B. subtilis ClpP, FRET peptide cleavage, 20 min | Potency, µM (series often up to 57.5 µM), for the others: at the top dose activity change, negative = active | actives 1.9% (n = 340,000) | AID 651965, 2013; active = well fitted falling curve with a large enough effect; inconclusive = small, poorly fitted or top-dose-only effect; inactive = no such curve, though single readings can be large or run the other way; also: potency is read from the fitted curve at half-maximal effect; the source files actives as falling curves though it sought activators and does not explain the sign; nearly all actives have a fitted effect of over 65% in size
Target sequence (P80244 whole entry, looked up): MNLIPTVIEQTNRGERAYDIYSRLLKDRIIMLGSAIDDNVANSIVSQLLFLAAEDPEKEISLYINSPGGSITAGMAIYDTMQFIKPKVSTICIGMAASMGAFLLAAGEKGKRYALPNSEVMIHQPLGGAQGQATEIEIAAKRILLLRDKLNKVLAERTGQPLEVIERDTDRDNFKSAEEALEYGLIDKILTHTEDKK
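Buffer: 100 mM Tris/HCl pH8, 100 mM KCl, 0.05% low protease BSA, 2.5% glycerol, 0.01% Tween-20. ClpP 10 microg/mL final; 20 min RT; delta FRET normalized to ADEP and DMSO controls.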
D3 antag: blocks the human D3 dopamine receptor; P35462; max response, negative = inhibition, %; D3R cells, DiscoveRx beta-arrestin luminescence, antagonist mode; active compounds read low; actives 2.5% (n = 360,000); in the data active = max response below about -50%; inconclusive = no clear call, values can overlap the other calls; also: % is scaled to controls: 0 for no effect and ±100 for the full control effect
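Cells plated overnight at 1500 cells/well, then exposed to library compounds with dopamine controls for 90 minutes at 37 degrees C. DiscoveRx reagent added for 30–60 minutes at room temperature; luminescence read, quantitative HTS format.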
TDP1 cell CPT: DT40-hTDP1 cell growth loss with CPT | actives 12% (n = 420,000) | chicken DT40 Tdp1-/-;hTDP1 cells + 20 nM CPT, ATP luminescence, 48 h | AID 686979 | Potency, µM (titrated, usually from 46.2 µM), inactives show at the highest dose activity change, negative = growth inhibition, usual class: inhibitors; also: potency is read from the fitted curve at half-maximal effect; % is scaled to controls: 0 for no effect and ±100 for the full control effect; nearly all actives have a fitted effect of over 55% in size
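Cell growth measured by CellTiter-Glo luminescence after a minimum 48 h, 37 C compound exposure with 20 nM CPT in Tdp1-knockout DT40 cells stably expressing hTDP1, seeded 400/well; qHTS titration format.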
* = called active by the depositor; u = inconclusive; x = no result given. Unless noted, calls follow the shape of the dose curve; as a rule, active = well fitted inhibition curve with a large enough effect; inconclusive = small, poorly fitted or top-dose-only effect; inactive = flat fitted curve, though single readings scatter.

SMILES | DRD3 agonist | DT40 TDP1 no CPT | IL-1B inflam inh | ClpP mod | D3 antag | TDP1 cell CPT
CC(C)(C)C(=O)Nc1ccc(Cl)c(-c2nc3ccccc3[nH]2)c1 | 3 | u | x | -28% | x | u
C=C1C(=O)CC2=C1[C@](Cc1ccc(F)cc1)(C(=O)OC)N(C(=O)c1ccccc1)C2 | -5 | 21µM* | -6 | -1% | 16 | 18µM*
O=C(N/N=C/c1ccccc1)c1ccc(-c2ccccc2)cc1 | 3 | 5% | 28 | -2% | -4 | 7%
CCc1ccc(OCCCSc2nc(-c3ccc(C(C)(C)C)cc3)nc3cc(=O)[nH]n23)cc1 | 5 | 23µM* | x | -2% | x | u
COc1cccc(CNC(=O)c2cnc3c(-c4ccc(F)cc4)c(C)nn3c2C)c1 | -12 | -14% | x | 2% | x | -1%
NC(=O)CN1CCN(c2ccccc2F)CC1 | 1 | -13% | -11 | -2% | -9 | 7%
Cc1ccc(NC(=O)COC(=O)c2ccc(NC(=O)CC#N)cc2)cc1S(=O)(=O)N1CCOCC1 | -25 | -26% | -20 | x | -53* | -1%
CC(=O)c1ccc(NS(=O)(=O)c2ccc(C)cc2)cc1 | -5 | -5% | 16 | u | -15 | -15%
CCOC(=O)c1ccc(NC(=O)CSc2nccn2C)cc1 | 1 | u | -15 | 1% | 21 | u
COc1ccc(C(C)(O)c2nc(-c3cccc(O)c3)cs2)cc1 (stereo not drawn) | 3 | 23µM* | u | 1% | 0 | 18µM*
Cc1nc2c(C)cccn2c(=O)c1NC(=O)c1cccc2ccccc12 | 2 | -17% | 3 | -2% | 26 | -18%
CC(=O)c1ccc(NC(=O)CN(C)S(=O)(=O)c2cnc[nH]2)cc1 | -6 | 1% | x | -1% | x | -3%
O=C(Nc1ccncc1)Nc1ccc(F)c(Cl)c1 | 3 | u | u | -3% | 8 | 16µM*
CS(=O)(=O)N(CC(=O)N1CCc2ccccc2C1)c1ccccc1Br | -25 | 14% | 7 | 0% | u | -14%
COc1ccc(CCNc2ccncn2)cc1OC | 31* | -26% | 22 | 0% | 26 | -25%
O=C1/C(=C/c2cccnc2)Oc2cc(OS(=O)(=O)c3ccc(Cl)cc3)ccc21 | 12 | u | 20 | 0% | 13 | u
CC(=O)c1ccc(-c2cc(F)cc3c2OC(CNC(=O)c2ccc[n+]([O-])c2)C3)s1 (stereo not drawn) | x | -10% | x | x | x | 1%
COC(=O)c1ccccc1NC(=O)CSc1nc(-c2ccco2)cc(C(F)(F)F)n1 | -5 | 4.6µM* | 43 | u | -4 | 4.1µM*
O=C1CCC(OCc2ccccc2)CCN1CC[C@@H](Sc1ccccc1)c1ccccc1 (stereo partly drawn) | 5 | u | 11 | -3% | 8 | u
CCCN(CCC)C(=O)Cn1c(=O)n(-c2ccc(C)cc2)c(=O)c2ccc(C(=O)NCc3ccccc3Cl)cc21 | -2 | u | x | 8% | x | u
Cc1noc(C)c1S(=O)(=O)N1CCCCC1c1cc(C(=O)Nc2cccc3c2CCCC3)no1 (stereo not drawn) | -1 | 21µM* | -5 | -8% | 6 | u
Cc1cc(SCC(=O)N/N=C/c2ccc(O)c(O)c2O)c(C)cc1Br | 4 | 4.6µM* | 23 | -4% | 15 | 3.3µM*
CCC1(CC)C(=O)C(C)(C)C(=O)OC1c1cccs1 (stereo not drawn) | 3 | 21µM* | 18 | 28µM* | 0 | u
CN1C=CC(=O)[C@@H](OC(=O)Nc2ccc(Br)cc2)[C@H]1c1ccccc1Br | -34 | 15µM* | -7 | 19% | 22 | u
NS(=O)(=O)c1ccc(NC(=O)CN2CCN(S(=O)(=O)c3cccs3)CC2)cc1 | 1 | -4% | 19 | 0% | 10 | 1%
SMILES | DRD3 agonist | DT40 TDP1 no CPT | IL-1B inflam inh | ClpP mod | D3 antag | TDP1 cell CPT
CSc1cccc(NC(=S)N2CCC(N(C)C3CCCCC3C)CC2)c1 (stereo not drawn) | -6 | u | -69* | x | 10 | 10%
Cc1nc(N2CCOCC2)c2c(C(=O)Nc3cccc(C(F)(F)F)c3)c(C)oc2n1 | 7 | -3% | x | 1% | x | -13%
CN(C)C(=O)c1ccc(Nc2nc(-c3cccs3)nc3ccccc23)cc1 | -13 | 7.3µM* | -74* | x | 35 | 10µM*
C[C@]12C=CC(=O)C=C1[C@@H](F)C[C@@H]1[C@@H]2[C@@H](O)C[C@@]2(C)[C@H]1CC[C@]2(O)C(=O)CO | 3 | u | x | x | x | u
COc1ccc(Oc2ncc3nc(-c4ccc(OC)cc4)c(=O)n(Cc4cccs4)c3n2)cc1 | x | -2% | x | x | x | 4%
CN(C(=O)COc1cccc(Br)c1)C1CCS(=O)(=O)C1 (stereo not drawn) | 5 | -3% | 14 | 0% | -20 | 10%
COc1ccc2nc(C)cc(SCC(=O)N/N=C/c3ccccc3)c2c1 | 4 | u | -98* | -3% | 66 | -14%
CC(=O)NCCNc1nc(-c2ccc(C(=O)N(C)C)cc2)nc2ccccc12 | x | -29% | x | x | x | u
CCOc1cc(/C=C2\CN(CC)C/C(=C\c3ccc(O)c(OCC)c3)C2=O)ccc1O | -22 | 4.1µM* | -104* | x | u | 5.2µM*
COc1ccc(N2CCN(CCCNC(=O)CN3C(=O)COc4ccccc43)CC2)cc1 | -8 | -4% | -19 | -3% | 10 | u
CCOc1ccc(NC(=O)CSc2nc3c(c(=O)n2C)SC(C)C3)cc1 (stereo not drawn) | 5 | u | 18 | 0% | 0 | 16µM*
COc1ccc(-c2nncnn2)cc1 | -2 | u | 13 | -1% | -52* | u
COc1cccc(-n2ccnc2SCC(=O)Nc2ccccc2F)c1 | -4 | -29% | -70* | x | -12 | 0%
COc1ccc(C2(CNC(=O)C(=O)Nc3ccc(F)cc3)CCCC2)cc1OC | 2 | 18µM* | x | -1% | x | 18µM*
CCOc1ccc(CNC(=O)c2ccc3nc(CC)c(CC)nc3c2)cc1 | 1 | 18µM* | x | -14% | x | 16µM*
COc1ccc(-c2cn3nc(N4CCC(C(=O)NCc5ccc(F)cc5)CC4)sc3n2)cc1 | 6 | u | x | 1% | x | -33%
CCN(CC)S(=O)(=O)c1ccc(-c2nnc3sc4cccc(C)c4n23)cc1 | -7 | u | 11 | 4% | -7 | 23µM*
Cc1ccc(Cn2cc(C(=O)c3ccc4c(c3)OCO4)c(=O)c3cc(C)ccc32)cc1 | 2 | 23µM* | x | -2% | x | u

Source: PubChem BioAssay (National Center for Advancing Translational Sciences (NCATS))
